Laboratory results published in PubChem BioAssay (NCATS).
Results filed as inconclusive are left out. A number with no mark means an inactive call. Calls follow the shape of the dose curve; as a rule, active = well fitted inhibition curve with a large enough effect; inconclusive = small, poorly fitted or top-dose-only effect; inactive = no such curve, though single readings can be large or run the other way. Where a SMILES comes first, the peptide text is derived from it. [ ]: non-standard residue; d: D form. pGlu = O=C1CC[C@@H](C(=O)O)N1

Experiment: Primary qHTS for inhibitors of La Crosse Virus (LACV) - induced cell death in SH-SY5Y cells (AID 1508616);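 also: top concentration of the series differs between compounds; 0% = infected DMSO wells and 100% = uninfected DMSO wells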
Conditions: SH-SY5Y LACV cytopathicity rescue, ATP luminescence, 6 d; series mostly up to 4.29 µM; activity change: at the top concentration
Description: Assay Provider: Karin Peterson Ph.D.
National Institute of Allergy and Infection Diseases, National Institute of Health
La Crosse Virus (LACV) is a California serogroup mosquito-borne arbovirus, family Peribunyaviridae, which is an endemic pathogen in North America and can induce a rare, life-threatening neurological disease in children. LACV was first isolated in the early 1960s, from a summer "rural encephalitis" case in La Crosse, Wisconsin, USA. Since then, LACV encephalitis cases have been found in more than twenty states, with most cases in the Mississippi and Ohio River basins. The life cycle of LACV is maintained between the vector, the eastern tree-hole mosquito Aedes triseriatus, and vertebrate hosts including eastern gray squirrels (Sciurus carolinensis) and chipmunks (Tamiasstriatus grinseus). […] Most LACV infections in humans are asymptomatic or induce mild clinical symptoms of fever, headache, lethargy and vomiting. However, in some cases LACV can cause severe neuroinvasive disease, including encephalitis, meningitis, and meningoencephalitis, requiring hospitalization. To date, there is neither a licensed vaccine nor a Food and Drug Administration (FDA) approved antiviral therapy available to prevent or treat LACV encephalitis. The primary treatment for viral encephalitis is palliative care due to the lack of therapeutics. In the current study, we conducted a screen of 4,096 FDA approved and bioactive small molecules against LACV, by screening for rescue of LACV-induced cell death in SH-SY5Y cells.
LACV-induced cytopathicity assay
SEQUENCE No. (1,2, 3, etc.); […] (e.g., Cells, Incubation, Reagent, etc.); VALUE and DESCRIPTION.
1. Reagent; 2 uL; Cell solution.
3. Compounds; 23nL; Compound library
4. Reagent; 12 uL; LACV virus
6. Reagent; 24 uL; ATPLite (PerkinElmer)
7. Time; 5 min; Room temperature
8. Detection; Luminescence; View
NOTES (numbers refer to sequence above)
1. Seed 6000 SH-SY5Y cells (ATCC CRL-2266) in 2 microL/well media (DMEM/F12 10% FBS, 1x L-Glutamine, 1x Pyruvate, 1x NEAA, 1x Pen/Strep) in 384-well assay plates (tissue culture treated, white, solid bottom).
2. Incubate at 37 degrees C with 5% CO2 for 24 hr.
3. Dispense 23 nL/well compounds in DMSO via pin transfer.
4. Dispense 12 microL/well of LACV (LACV/human/1978) in media at 0.01 MOI.
5. Incubate at for 6 days at 37C 5% CO2
6. Dispense 24 microL/well of ATPLite 1step Luminescence assay system (PerkinElmer).
7. Incubate for 5 min at room temperature.
8. Read luminescence signal (Viewlux plate reader, PerkinElmer). Data was normalized with DMSO control wells containing LACV as 0%, and DMSO control wells without virus as 100%.

Row | Structure (SMILES) | activity change
1 | CC[C@@]1(O)C(=O)OCc2c1cc1n(c2=O)Cc2c-1nc1ccccc1c2/C=N/OC(C)(C)C | -95.2%
2 | CCC1(c2cnc[nH]2)Cc2ccccc2C1 | -7.04%
3 | CN(C)CCN1CCN(c2cccc(Cl)c2)C1=O | 16%
4 | c1ccc2c(c1)CCc1ccccc1N2 | 24%
5 | CCC(=O)O[C@H]1[C@H](O[C@@H]2[C@@H](C)[C@H](O[C@H]3C[C@@](C)(OC)[C@@H](O)[C@H](C)O3)[C@@H](C)C(=O)O[C@H](CC)[C@@](C)(O)[C@H](O)[C@@H](C)C(=O)[C@H](C)C[C@@]2(C)O)O[C@H](C)C[C@@H]1N(C)C | 14.7%
6 | CCCN(CCC)C(=O)C(CCC(=O)OCCCN1CCN(CCOC(=O)Cc2c(C)n(C(=O)c3ccc(Cl)cc3)c3ccc(OC)cc23)CC1)NC(=O)c1ccccc1 (stereo not given) | -7.64%
7 | COC(=O)c1cc(Cl)c(NC(C)=O)cc1OC | 9.85%
8 | COc1cc(OC)nc(O[C@H](C(=O)O)C(OC)(c2ccccc2)c2ccccc2)n1 | -13%
9 | O=C(O)CCC(=O)OC[C@@H](NC(=O)C(Cl)Cl)[C@H](O)c1ccc([N+](=O)[O-])cc1 | -0.966%
10 | CCNC(=O)[C@@H]1CCCN1C(=O)[C@H](CCCN=C(N)N)NC(=O)[C@H](CC(C)C)NC(=O)CNC(=O)[C@H](Cc1ccc(O)cc1)NC(=O)[C@H](CO)NC(=O)[C@H](Cc1c[nH]c2ccccc12)NC(=O)[C@H](Cc1cnc[nH]1)NC(=O)[C@@H]1CCC(=O)N1 ([pGlu]HWSYGLRP-NHEt) | -11.8%
11 | CCCC(=O)OCOC(=O)C1=C(C)NC(C)=C(C(=O)OC)C1c1cccc(Cl)c1Cl (stereo not given) | 0.729%
12 | O=C(CCCl)NCCc1ccccc1 | 33.4%
13 | O=C(O)CCCC[C@@H]1SC[C@@H]2NC(=O)N[C@@H]21 | -4.34%
14 | CN=C(N)NC(=O)Nc1c(C)cccc1C | 28%
15 | N[C@@H](Cn1ccc(=O)c(O)c1)C(=O)O | 0.367% [at 9.63 µM]
16 | CC(C)C(=O)OCc1cccc(OC(=O)[C@@H]2N3C(=O)[C@@H](NC(=O)Cc4ccccc4)[C@H]3SC2(C)C)c1 | -17.9%
17 | CO/N=C(/C(=O)N[C@@H]1C(=O)N2C(C(=O)O)=C(Cn3nnc(C)n3)CS[C@H]12)c1csc(N)n1 | -2.15%
18 | CC1CCCCN1CCCOC(=O)c1ccc(OC2CCCCC2)cc1 (stereo not given) | 0.449%
19 | O=C(O)c1ccc(OCCN2CCCCC2)cc1 | -4.48%
20 | C[C@@]12CCC[C@H]1[C@@H]1CC[C@H]3C[C@@H](O)CC[C@]3(C)[C@H]1CC2 | -9%

Row | Structure (SMILES) | activity change
21 | CCCCC(CC)COC(=O)c1ccccc1C(=O)O (stereo not given) | -8.37% [at 8.54 µM]
22 | CC(C)NCCCC1(C(N)=O)c2ccccc2-c2ccccc21 | 3.2%
23 | COc1cc(/C=C/C(N)=O)cc(OC)c1OC | 10.5%
24 | O=C1CC(c2ccc(Cl)cc2)CC(=O)N1 | -15.5%
25 | COC(=O)CCCCC(CCSS/C(CCO)=C(\C)N(C=O)Cc1cnc(C)nc1N)SC(C)=O (stereo not given) | -5.63%
26 | CC(=O)OCC[N+](C)(C)C | 27.8%
27 | COc1ccccc1N1CCN(CCN2C(=O)CC3(CCCC3)CC2=O)CC1 | 20.2% [at 9.63 µM]
28 | Nc1ccc([N+](=O)[O-])c(C(F)(F)F)c1 | -9.38%
29 | [O-][n+]1cccc(/C(Cl)=N/OC[C@@H](O)CN2CCCCC2)c1 | -9.96%
30 | C[N+]1(CC2COC(c3ccccc3)(c3ccccc3)O2)CCCCC1 (stereo not given) | -6.04% [at 1.78 µM]
31 | CC1(C)S[C@@H]2[C@H](NC(=O)C(c3ccccc3)S(=O)(=O)O)C(=O)N2[C@H]1C(=O)O (stereo not given in full) | 2.85%
32 | O=C(CCCl)NCc1ccccc1 | -9.97%
33 | CCCCCCCCCCCCCCCCCCN(C)C | -5.27%
34 | CSc1ccc(/C=C2/C(C)=C(CC(=O)O)c3cc(F)ccc32)cc1 | 9.72%
35 | Cc1cccc(N(C)C(=S)Oc2ccc3c(c2)C2CCC3C2)c1 (stereo not given) | 27.4%
36 | Brc1ccc([C@H]2CN3CCSC3=N2)cc1 | -17.2% [at 9.63 µM]
37 | CCN1C(=O)c2ccccc2C1Nc1ccc(OCCN2CCCCC2)cc1 (stereo not given) | 5.35%
38 | Cc1ccc2ccc(Cl)cc2n1 | -4.82%
39 | O=C(CS(=O)Cc1ccco1)NC/C=C\COc1cc(CN2CCCCC2)ccn1 (stereo not given) | -11.6%
40 | CC(C)=CCC/C(C)=C/CC/C(C)=C/C(=O)OCC(=O)[C@@]1(O)CC[C@H]2[C@@H]3CCC4=CC(=O)C=C[C@]4(C)[C@H]3[C@@H](O)C[C@@]21C | 70.8%
